Data published in PubChem BioAssay AID763 (NMMLSC, 2007).

Biological target: fMet-Leu-Phe receptor (Homo sapiens) (UniProt P21462)
Assay: human FPR1 ligand displacement single-point test – cell-based, single concentration, selectivity assay for FPRL1 ligand SAR project, SAR follow-up (AID 763)
Conditions: FPR1-expressing cells, fluorescent ligand binding inhibition, hits give high values; at 5.4 µM unless noted; call rule not given here

Sequence of fMet-Leu-Phe receptor (Homo sapiens) (P21462 whole entry, looked up): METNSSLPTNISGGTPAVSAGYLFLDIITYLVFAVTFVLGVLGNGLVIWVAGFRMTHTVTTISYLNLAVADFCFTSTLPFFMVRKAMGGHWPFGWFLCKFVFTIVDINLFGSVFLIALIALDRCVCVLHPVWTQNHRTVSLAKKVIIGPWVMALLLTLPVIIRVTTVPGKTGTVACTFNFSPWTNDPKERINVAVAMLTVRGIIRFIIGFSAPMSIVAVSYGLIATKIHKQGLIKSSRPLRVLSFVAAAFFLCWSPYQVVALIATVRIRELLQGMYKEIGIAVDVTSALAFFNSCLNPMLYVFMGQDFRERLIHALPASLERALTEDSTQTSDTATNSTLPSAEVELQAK

inhibition, inactive:
CC(=O)N1CCN(c2nc(-c3ccccc3)c3cc(C)ccc3n2)CC1 -0.1% [at 6.4 µM], Fc1ccc(-c2cc(C(F)(F)F)nc(N3CCN(c4cccc(Cl)c4)CC3)n2)cc1 5.6% [at 5.1 µM], COc1ccc(-c2cn3cccnc3n2)cc1NC(=O)Cc1ccccc1 -1.4% [at 6.2 µM], COc1ccc(-c2cn3cccnc3n2)cc1NC(=O)c1ccc(OC)c(OC)c1 -5.3% [at 5.5 µM], COc1ccccc1-c1cc(C(F)(F)F)nc(N2CCN(c3ccccc3OC)CC2)n1 -2.2% [at 5 µM], CCOC(=O)N1CCN(c2nc(-c3ccc(Cl)cc3)cc(C(F)(F)F)n2)CC1 -2.8%, COc1ccc(-c2cn3cccnc3n2)cc1NC(=O)c1ccccc1Cl -3.1% [at 5.9 µM], Cc1ccc2nc(N3CCN(C(=O)CCC(=O)O)CC3)nc(-c3ccccc3)c2c1 5.7% [at 5.5 µM], O=C(O)CCCC(=O)N1CCN(c2nc(-c3ccccc3Cl)c3cc(Br)ccc3n2)CC1 1.9% [at 4.3 µM], CC(C)(C)OC(=O)N1CCN(c2nc(-c3ccccc3)c3ccccc3n2)CC1 -1.7% [at 5.7 µM], COc1cccc(-c2cc(C(F)(F)F)nc(N3CCN(Cc4ccccc4)CC3)n2)c1 -16.6% [at 5.2 µM], O=C(O)/C=C/C(=O)N1CCN(c2nc(-c3ccccc3)c3ccccc3n2)CC1 2.4% [at 5.7 µM]
